SARS PLpro yeast: SARS-CoV PLP inhibition in yeast; S. cerevisiae expressing SARS-CoV PLpro, growth rescue; Potency, µM (top dose mostly 32.9 µM), hits mostly activators; 0.19% of 330,000 active; AID 485353; calls by dose curve; note: nearly all actives have a fitted effect of over 55% in size
Marburg entry inh: inhibitors of Marburg virus binding or cell entry; AID 540276; Marburg virus pseudotyped entry inhibition, cell reporter; Potency, µM (doses to about 37.8 µM), usual class: inhibitors; 1.8% of 300,000 active; calls by dose curve; tested in HEK293 cells
HCMV inh: inhibitors of human cytomegalovirus | AID 1259415 | 4.5% of 410,000 active | activity change, negative = inhibition, % at 57.5 µM | HFF cells, HCMV-luciferase reporter, 72 h; stronger effect = lower value; in the data active = activity change below about -60%; inconclusive = no clear call, values can overlap the other calls; inactive = above about -39%
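Two compound doses tested in HFFs infected with HCMV-luciferase, MOI 1 PFU/cell, 72 h at 37C. Lysate luminescence read with OneGlo; data normalized against buffer-only and 10uM Salinomycin inhibitor controls.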
FMDV antiviral: foot and mouth disease virus antiviral activity; FMDV antiviral cell-based qHTS; Potency, µM (titrated, usually from 57.9 µM), hits mostly inhibitors; 1.2% of 410,000 active; calls by dose curve; tested in HEK293T cells; note: read-out not given here; nearly all actives have a fitted effect of over 45% in size
Lassa entry inh: blocks Lassa virus binding to or entry into cells | Lassa virus pseudotype entry inhibition, cell reporter | Potency, µM (titrated, usually from 37.9 µM), actives largely listed as inhibitors | 1.2% of 300,000 active | AID 540256; calls by dose curve; tested in HEK293 cells; note: nearly all actives have a fitted effect of over 50% in size
HCV inh: HCV inhibition | 3.4% of 340,000 active | AID 651820 | Potency, µM (titrated, usually from 41.8 µM), actives largely listed as inhibitors | Huh7.5.1 HCVcc-Cre infection, luciferase reporter, 44 h; active = well fitted inhibition curve with a large enough effect; inconclusive = small, poorly fitted or top-dose-only effect, or another doubt; inactive = no such curve, though single readings can be large or run the other way
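Compounds are dispensed onto cells plated 4 h earlier at 1,000 per well, with HCVcc-Cre virus (about 0.5 moi) added next. Following 44 h of culture, luminescent signal is measured for 15 sec after 15 min with substrate at room temperature.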
Large screens that a line does not name were inactive; ! = not confirmed by another sample. The list is not random: actives were taken first. Their share in the collection is about 8%.

CCOc1ccc(NC(=O)CSc2nc(-c3cccs3)cc(C(F)(F)F)c2C#N)cc1	none (no result: SARS PLpro yeast, HCV inh)
COc1ccc(Br)cc1/C(C)=N/NC1=NCCN1	Marburg entry inh inconclusive, HCMV inh inconclusive, FMDV antiviral inconclusive, Lassa entry inh inconclusive, HCV inh inconclusive
COc1ccc(OC)c(CNC(=O)c2cnc(N(C)C)nc2)c1	Lassa entry inh inconclusive (no result: SARS PLpro yeast, Marburg entry inh, HCV inh)
COCCCNCCCCOc1ccc(Br)cc1Cl	Marburg entry inh inconclusive, HCMV inh inconclusive, Lassa entry inh inconclusive, HCV inh 10µM
O=C1N(Cc2ccccc2Cl)c2ccccc2C1(O)c1c[nH]c2ccccc12 (centres undefined)	HCMV inh -94 (no result: SARS PLpro yeast, HCV inh)
c1ccc(CC2CCN(c3ncnc4sccc34)CC2)cc1	HCMV inh -85, FMDV antiviral inconclusive, HCV inh 4µM
Cc1noc(C)c1COC(=O)c1cccc(S(=O)(=O)N2c3ccccc3CC2C)c1 (centres undefined)	Marburg entry inh inconclusive, FMDV antiviral inconclusive, Lassa entry inh inconclusive, HCV inh 11.2µM
CC(C)N(CCc1ccncc1)C(=S)Nc1ccc(F)c(Cl)c1	Marburg entry inh inconclusive
O=C(Nc1cc(Cl)ccc1-n1cncn1)c1ccco1	none (no result: SARS PLpro yeast, Marburg entry inh, Lassa entry inh)
COC(=O)C(NC(=O)c1ccco1)(Nc1nc(C2CC2)cs1)C(F)(F)F (centres undefined)	Marburg entry inh inconclusive, HCMV inh -67
CCCC(=O)OCCNc1cc(SCCC(=O)OC)c2nonc2c1[N+](=O)[O-]	Marburg entry inh inconclusive
O=C(Nc1ccc(-c2nc3cc(NC(=O)c4cccs4)ccc3o2)cc1)c1cccs1	Marburg entry inh 8.2µM, HCMV inh -70, Lassa entry inh 15µM, HCV inh 11µM
COc1cc(C2C(C#N)=C(N)N(N(C)C)C3=C2C(=O)CC(C)(C)C3)cc(OC)c1OC (centres undefined)	Marburg entry inh inconclusive, HCMV inh -82
COc1ccc(-n2ncc(S(=O)(=O)c3ccccc3)c2-c2ccc(Cl)cc2)cc1	Marburg entry inh inconclusive, HCMV inh inconclusive, FMDV antiviral inconclusive, Lassa entry inh inconclusive, HCV inh 10µM
Cc1ccc(S(=O)(=O)N2CCN(c3ncnc4sccc34)CC2)cc1	HCMV inh -85, FMDV antiviral inconclusive, HCV inh 6.3µM (no result: Marburg entry inh, Lassa entry inh)
COc1ccc(NC(=S)N(CCCN2CCOCC2)Cc2cn(C)c3ccccc23)cc1OC	Marburg entry inh inconclusive, HCMV inh -87, Lassa entry inh inconclusive, HCV inh inconclusive
COc1ccc(CNC(=O)c2ccc3c(c2)N=C(C)c2c(C)ccc(C)c2S3)cc1	Marburg entry inh inconclusive, FMDV antiviral inconclusive, Lassa entry inh inconclusive (no result: SARS PLpro yeast, HCV inh)
CC(=O)OC[C@H]1O[C@H](CC=NO[C@@H](C)c2cc(-c3c(C)cc(C)cc3C)no2)C=C[C@@H]1OC(C)=O	none (no result: SARS PLpro yeast, HCMV inh, FMDV antiviral, Lassa entry inh, HCV inh)
COc1cccc(OC)c1OCCNCC1CSc2ccccc2O1 (centres undefined)	Marburg entry inh 26µM, HCMV inh inconclusive, Lassa entry inh inconclusive, HCV inh inconclusive (no result: SARS PLpro yeast)
Cc1ccc(S(=O)(=O)N(C)c2ccc(OC(C)C(=O)N(C)c3ccccc3)cc2)cc1 (centres undefined)	Lassa entry inh inconclusive, HCV inh 11µM
OC(CN1CCN(c2ccccn2)CC1)Cn1c2ccc(Cl)cc2c2cc(Cl)ccc21 (centres undefined)	Marburg entry inh inconclusive
CCCOC(=O)c1cccc(NC(=O)COc2ccc([N+](=O)[O-])cc2)c1	FMDV antiviral 25.1µM, HCV inh inconclusive
CCNC(=S)N/N=C/c1ccc(C#N)cc1	Marburg entry inh inconclusive, HCMV inh -62, Lassa entry inh inconclusive, HCV inh inconclusive
COc1cc(C2c3cc4c(cc3C(OC3OC5COC(c6cccs6)OC5C(O)C3O)C3COC(=O)C23)OCO4)cc(OC)c1O (centres undefined)	HCMV inh -99 (no result: Marburg entry inh, Lassa entry inh)
C#CCNc1ccc2c(c1)OC[C@H](C)NS2(=O)=O	none (no result: SARS PLpro yeast, Marburg entry inh, HCMV inh, FMDV antiviral, HCV inh)
COc1ccc(CNC(=O)C2CCN(S(=O)(=O)N3CCCC3)CC2)cc1	HCMV inh active (no result: Marburg entry inh, Lassa entry inh)
O=C(c1ccc(N2CCC(NCCCn3ncc4ccccc43)CC2)cc1)N1CCOCC1	none (no result: SARS PLpro yeast, Marburg entry inh, HCMV inh, Lassa entry inh, HCV inh)

Source: PubChem
